{
  "source": "PubChem BioAssay AID2685",
  "about": "(National Center for Advancing Translational Sciences (NCATS), 2010)",
  "note": "About 2,100 (0.66%) of roughly 320,000 compounds were called active. Another 53% or so got no clear call; they are omitted. The call rests on the fitted dose curve; in most records, active means well fitted inhibition curve with a large enough effect in the signal ratio, with a control signal flat (not every such curve was filed as active); inconclusive means small, poorly fitted or top-dose-only effect, or effect the other way, or a change in a side signal; inactive means flat fitted curve, though single readings scatter; the % refers to the signal ratio. The full list was thinned out, with actives kept by preference. Potency means the concentration at half of the fitted maximal effect.",
  "data": [
    {"test": "qHTS Assay for Lipid Storage Modulators in Drosophila S3 Cells;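 on cell number change: cells counted by Cell Tracker Red CMTPX staining in the red channel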; on lipid storage change, negative = inhibition: on the % scale 0 is the no-effect control and ±100 the full control effect", "conditions": "BODIPY lipid droplet fluorescence, 18-24 h, cells fed with added oleic acid; cell number change: measured here: cell count max response; series mostly up to 46.1 µM; lipid storage change, negative = inhibition: at the top concentration", "summary_of_the_method": "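Drosophila S3 cells got compounds at several concentrations plus oleic acid (400 uM solution). Laser-scanning cytometry with 488 nm excitation read lipid droplets at 500-530 nm and cells at 575-640 nm. Percent activity was relative to 20 uM Triacsin C.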", "units": {"cell number change": "%"}, "values": [
      {"smiles": "Cc1cccc(C(=O)O/N=C/c2ccc(Br)cc2)c1", "lipid storage change, negative = inhibition": "-1.38% (inactive)", "cell number change": 7.42},
      {"smiles": "CCCCC(=O)NC1(C(F)(F)F)C(=O)Nc2c1c(=O)n(C)c(=O)n2C", "note": "(stereo not given)", "Potency": "18.4 µM (active)", "cell number change": -5.38},
      {"smiles": "O=C(Cc1ccc(S(=O)(=O)N2CCOCC2)s1)Nc1ccc2c(c1)CCC2", "lipid storage change, negative = inhibition": "-2.06% (inactive)", "cell number change": -23.1},
      {"smiles": "O=C(/C=C/c1ccc([N+](=O)[O-])cc1)c1ccco1", "lipid storage change, negative = inhibition": "1.8% (inactive)", "cell number change": -5.18},
      {"smiles": "Cc1ccc(C(=O)Nc2ccc(C(=O)N3CCCCC3)cc2)o1", "lipid storage change, negative = inhibition": "19.2% (inactive)"},
      {"smiles": "Cc1ccc(C(=O)NNc2ncnc3c2cnn3C)cc1", "outcome": "inactive", "cell number change": -1.39},
      {"smiles": "CN(C(=O)C1CCC(=O)N(Cc2ccccc2F)C1)C1CCOCC1", "note": "(stereo not given)", "lipid storage change, negative = inhibition": "0.902% (inactive)", "cell number change": 7.76},
      {"smiles": "COc1ccc(S(=O)(=O)NC2CC(=O)N(c3ccc(C)c(C)c3)C2)cc1C", "note": "(stereo not given)", "outcome": "inactive"},
      {"smiles": "N#C/C(=C\\c1cccc([N+](=O)[O-])c1)c1nnc2n1CCCCC2", "Potency": "4.11 µM (active)"},
      {"smiles": "COc1ccc(N2C(=O)Cc3ccccc3C2=O)cc1", "lipid storage change, negative = inhibition": "7.06% (inactive)", "cell number change": 10.9},
      {"smiles": "Cc1ccc(NC(=O)Cn2c(=O)n(CCC(=O)NC3CCN(Cc4ccccc4)CC3)c(=O)c3ccccc32)cc1", "lipid storage change, negative = inhibition": "0.946% (inactive)", "cell number change": 3.62},
      {"smiles": "Cc1nn(Cc2ccc(Cl)cc2)c(C)c1NC(=O)CCCn1nc(C)c([N+](=O)[O-])c1C", "Potency": "2.31 µM (active)", "cell number change": 3.25},
      {"smiles": "CCOC(=O)c1sc(NC(=O)c2ccoc2C)c(C(N)=O)c1C", "Potency": "0.731 µM (active)", "cell number change": -15.9},
      {"smiles": "O=C(Cn1c2ccccc2c2nc3n(c(=O)c21)CCS3)N1CCCC1", "outcome": "inactive", "cell number change": -22.8},
      {"smiles": "CC(C)[C@H](NC(=O)NCc1ccc(Cl)cc1)C(=O)O", "outcome": "inactive"},
      {"smiles": "C=CCN(Cc1nc(-c2ccccc2)no1)C(=O)c1ccoc1C", "lipid storage change, negative = inhibition": "-4.28% (inactive)", "cell number change": 33.5},
      {"smiles": "Cc1cc(/C=C2/C(=O)N(C)C(=S)N2C)ccc1N1CCCC1", "Potency": "4.47 µM (active)", "cell number change": -25.4},
      {"smiles": "CC(NC(=O)c1ccco1)c1nc(-c2ccccc2)no1", "note": "(stereo not given)", "Potency": "25.9 µM (active)", "cell number change": 24.3},
      {"smiles": "CC1CCCN(C(=O)Cn2c3ccccc3c3nc4n(c(=O)c32)CCS4)C1", "note": "(stereo not given)", "Potency": "7.31 µM (active)", "cell number change": -9.4},
      {"smiles": "CNC(=S)Nc1ccccc1-c1ccccc1", "lipid storage change, negative = inhibition": "-7.51% (inactive)", "cell number change": 1.9},
      {"smiles": "Cc1cccc(N(C)S(=O)(=O)c2ccc3[nH]c(=O)c(=O)[nH]c3c2)c1", "outcome": "inactive", "cell number change": -11.4},
      {"smiles": "O=C(CSc1ncnc2c1nnn2Cc1ccc(F)cc1)NC1CCCCC1", "Potency": "20.6 µM (active)", "cell number change": -16.3},
      {"smiles": "Cc1ccc(-n2nnnc2SCC(=O)NC2CCCc3ccccc32)c(C)c1", "note": "(stereo not given)", "lipid storage change, negative = inhibition": "16.2% (inactive)"},
      {"smiles": "O=C(OCC#CCSc1nnc(-c2ccccc2)o1)c1cccs1", "outcome": "inactive", "cell number change": -0.992},
      {"smiles": "CCN(CCCNC(=O)C1CCN(S(=O)(=O)c2cnc[nH]2)CC1)c1ccccc1", "outcome": "inactive"},
      {"smiles": "CC(C)Nc1ccc(C(CC(N)=O)NC(=O)Cc2cccc3ccccc23)cc1[N+](=O)[O-]", "note": "(stereo not given)", "lipid storage change, negative = inhibition": "-6.77% (inactive)", "cell number change": 1.26},
      {"smiles": "Cc1ccc2c(CN3CCOCC3)cc(=O)oc2c1", "lipid storage change, negative = inhibition": "8.89% (inactive)", "cell number change": 3.55},
      {"smiles": "O=C(COC(=O)c1ccc(Br)o1)NCCc1ccccc1", "lipid storage change, negative = inhibition": "-3.74% (inactive)", "cell number change": 14.1},
      {"smiles": "C=C1CCC[C@]2(C)C[C@H]3OC(=O)C(CNC(C)CC)[C@H]3CC12", "note": "(stereo not given in full)", "lipid storage change, negative = inhibition": "-6.88% (inactive)", "cell number change": -16.4},
      {"smiles": "COC(=O)CSc1nnc(CNC(=O)c2ccc(S(=O)(=O)N(C)C)cc2)n1C", "lipid storage change, negative = inhibition": "4.97% (inactive)"},
      {"smiles": "COc1ccc(S(=O)(=O)N2CCc3ccccc3C2)cc1", "lipid storage change, negative = inhibition": "-6.8% (inactive)", "cell number change": 4.92},
      {"smiles": "COc1ccc(NC(=O)COC(=O)C2CCC2)cc1Cl", "lipid storage change, negative = inhibition": "6.28% (inactive)", "cell number change": 12.2},
      {"smiles": "COc1ccc(/C=C2/SC(=S)N(CCC(=O)O)C2=O)cc1", "lipid storage change, negative = inhibition": "-19.3% (inactive)", "cell number change": -16.6},
      {"smiles": "O=S(=O)(c1cccc(C(F)(F)F)c1)N1CCCC1c1cccnc1", "note": "(stereo not given)", "lipid storage change, negative = inhibition": "9.53% (inactive)", "cell number change": 4.77},
      {"smiles": "O=C(c1ccccc1)c1cccn1CC(=O)N1CCCCCC1", "lipid storage change, negative = inhibition": "2.14% (inactive)", "cell number change": 10.2},
      {"smiles": "COC(=O)CNC(c1ccccc1)c1cc(Br)ccc1NC(C)=O", "note": "(stereo not given)", "lipid storage change, negative = inhibition": "10.9% (inactive)", "cell number change": 6.76},
      {"smiles": "CN=C1S/C(=C\\c2ccc(SC)cc2)C(=O)N1C", "Potency": "0.13 µM (active)", "cell number change": 4.2},
      {"smiles": "COC(=O)c1[nH]c2ccc(Cl)cc2c1NC(=O)C1CC1", "outcome": "inactive", "cell number change": 1.77},
      {"smiles": "O=C(COC(=O)c1ccc(S(=O)(=O)NCc2ccco2)cc1)NCC1CCCCC1", "Potency": "25.9 µM (active)", "cell number change": -12.1},
      {"smiles": "CCN1CCN(C(=O)c2cc(COc3ccc4ncccc4c3)on2)CC1", "outcome": "inactive", "cell number change": -6.54},
      {"smiles": "O=C(NNc1c2ccccc2nc2ccccc12)c1ccc(O)cc1", "Potency": "16.4 µM (active)", "cell number change": -16.9},
      {"smiles": "COc1cc(C(=O)NC(C)c2ccc(S(N)(=O)=O)cc2)ccc1OCC(=O)N1CCOCC1", "note": "(stereo not given)", "lipid storage change, negative = inhibition": "29.2% (inactive)", "cell number change": 9.66},
      {"smiles": "NC(=O)N/N=C/c1cn(-c2ccccc2)nc1-c1ccccc1", "lipid storage change, negative = inhibition": "13.8% (inactive)", "cell number change": 15.1},
      {"smiles": "O=C(N1CCCC1)C12CC3CCC(CC(C3)C1)C2", "lipid storage change, negative = inhibition": "-23.5% (inactive)", "cell number change": 3.73},
      {"smiles": "COP(=O)(OC)C(Nc1cc(Cl)cc(Cl)c1)c1cccc(O)c1", "note": "(stereo not given)", "lipid storage change, negative = inhibition": "-23% (inactive)", "cell number change": -20.9},
      {"smiles": "O=c1c([N+](=O)[O-])c(N2CCOCC2)c2ccccc2n1-c1ccccc1", "lipid storage change, negative = inhibition": "14.5% (inactive)", "cell number change": 8.53},
      {"smiles": "CC(=O)N1CCN(c2ccccc2NC(=O)COc2cc(C)cc(C)c2)CC1", "lipid storage change, negative = inhibition": "-100% (inactive)", "cell number change": 13.5},
      {"smiles": "CN1CCN(S(=O)(=O)c2ccc(NC(=O)c3ccc(Br)s3)cc2)CC1", "lipid storage change, negative = inhibition": "18.6% (inactive)", "cell number change": -9.91},
      {"smiles": "COc1ccc(-c2csc(NC(=O)c3cccc(N4C(=O)CCC4=O)c3)n2)cc1C", "lipid storage change, negative = inhibition": "-7.59% (inactive)", "cell number change": -26.1},
      {"smiles": "CCOc1ccc(N(CC(=O)NC2CCCCCC2)S(=O)(=O)c2ccccc2)cc1", "outcome": "inactive", "cell number change": 24.3},
      {"smiles": "CCOc1ccc(S(=O)(=O)N2CCCC(C(=O)NCc3ccncc3)C2)cc1C", "note": "(stereo not given)", "outcome": "inactive", "cell number change": 9.24},
      {"smiles": "CSc1ccc(CN(C)C(=O)CSCC(=O)Nc2cc(C)on2)cc1", "lipid storage change, negative = inhibition": "-15.8% (inactive)", "cell number change": 13.3},
      {"smiles": "Cc1cc2[nH]c(=O)c(=O)[nH]c2cc1S(=O)(=O)Nc1cccc(C)c1C", "lipid storage change, negative = inhibition": "14.4% (inactive)", "cell number change": -1.15},
      {"smiles": "O=C(CCNS(=O)(=O)c1ccccc1F)N1CCN(C(c2ccccc2)c2ccccc2)CC1", "Potency": "23.1 µM (active)"},
      {"smiles": "CC(=O)Nc1ccc(C(=O)NC(CC(=O)O)c2ccc(Cl)cc2)cc1", "note": "(stereo not given)", "Potency": "20.6 µM (active)", "cell number change": -19.4},
      {"smiles": "Cc1ccc(NC(=O)CS(=O)CC(=O)N(CC(=O)NC(C)(C)C)c2cccc(C)c2C)cc1", "note": "(stereo not given)", "outcome": "inactive", "cell number change": 1.3},
      {"smiles": "Nc1ccc(S(=O)(=O)NC2=NCCCCC2)cc1", "outcome": "inactive", "cell number change": 11.2},
      {"smiles": "COC(=O)CCn1[nH]c(=O)c2ccccc2c1=O", "lipid storage change, negative = inhibition": "19.6% (inactive)", "cell number change": -3.6},
      {"smiles": "Cc1ccc(NC(=O)N(CCC(=O)O)Cc2ccccc2)cc1", "outcome": "inactive"},
      {"smiles": "CC(=O)N1CCc2c(sc(NC(=O)Cc3ccc(F)cc3)c2C#N)C1", "lipid storage change, negative = inhibition": "3.42% (inactive)", "cell number change": 7.34},
      {"smiles": "Cc1nc2cc(NC(=O)Nc3cccc4ccccc34)ccc2n1C", "outcome": "inactive", "cell number change": 19.9},
      {"smiles": "Cc1c2ccccc2nc2c(F)c(NC(C)C)c(F)c(F)c12", "Potency": "20.6 µM (active)", "cell number change": -3.77},
      {"smiles": "CCOc1cc(/C=C/C(=O)O)ccc1OCc1ccccc1", "lipid storage change, negative = inhibition": "1.96% (inactive)", "cell number change": 8.37},
      {"smiles": "CCCCn1c(CNC(=O)C(C)(C)C)nc2ccccc21", "lipid storage change, negative = inhibition": "9.89% (inactive)", "cell number change": -1.23},
      {"smiles": "Cc1ccc(NS(=O)(=O)N(C)C)cc1", "outcome": "inactive"}
    ]}
  ]
}
